Screening results from PubChem.
mHTT-CaM PPI inh = mHTT-calmodulin interaction abrogation; P42858; AlphaScreen His-mHTT/GST-CaM binding, luminescence; inhibition, % at 15 µM; 190,000 compounds, 3.6% hits; AID 1671202;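 note: 0% = both proteins with DMSO and 100% = one protein alone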
Pf apPOL inh = Pf-apPOL DNA polymerase inhibition | 210,000 compounds, 0.25% hits | Recombinant Pf-apPOL, molecular beacon fluorescence, 1.5 h | inhibition, % at 10 µM
An asterisk follows results filed as active; · = no result given. This is one part of a sample in which hits are shown more often than they occur. Cut-off read from the data, not from the text of the source: active = inhibition above about 50%; inactive = the rest.

SMILES	mHTT-CaM PPI inh	Pf apPOL inh
COc1cc(C(=O)NCCc2ccc(F)cc2)c([N+](=O)[O-])cc1OC	1.4	1.9
Cc1cccc[n+]1C1C(c2ccc([N+](=O)[O-])cc2)C(C#N)=C(C(C#N)C#N)NC1(O)C1CC1 (stereo not drawn)	1.0	-0.6
COc1cc(-c2nc(-c3ccccc3)c(-c3ccc(O)cc3)[nH]2)cc(OC)c1O	88.0*	-1.1
COc1ccc(C2=N/C(=C\c3coc4ccccc4c3=O)C(=O)O2)cc1Br	4.0	-2.2
CC1(C)CC(=O)C2=C(C1)NC1=C(C(=O)c3ccccc31)C2c1cc(Br)ccc1O (stereo not drawn)	56.0*	2.4
CCc1onc(C)c1C1CCCN1Cc1ccccc1Cl (stereo not drawn)	-70.5	2.2
COc1cc(OC)c(OC)cc1C=C1Oc2cc(OC(=O)c3c(OC)cccc3OC)ccc2C1=O	-8.9	-1.6
Cc1ccc(C2CC(c3cccs3)=NN2C(=O)CN(C)C(=O)C2CCCC2)cc1 (stereo not drawn)	60.8*	-0.9
CCOC1=NN(c2ccc([N+](=O)[O-])cc2)C(=O)/C1=C/c1ccc(Cl)cc1	34.0	-2.4
COc1ccc(OCC2c3cc(OC)c(OC)cc3CCN2C(=O)c2ccc(OC)cc2)cc1 (stereo not drawn)	56.7*	-1.2
COc1ccc(OC)c(CN2CCc3nc(Nc4ccccc4OC)ncc3C2)c1	55.5*	-4.9
O=C(c1ccc(C(=O)N2CCCCCC2)nc1)N1CCCCCC1	-2.1	0.2
COc1ccc(C=C2Oc3c(ccc4c3CN(Cc3ccncc3)CO4)C2=O)c(OC)c1OC	0.2	-19.2
Cc1nnc2nc(-c3cc([N+](=O)[O-])c(Cl)cc3Cl)[nH]n12	0.0	2.9
COc1ccc([C@H]2C[C@H](O)[C@@H](n3cc(-c4ccc(F)cc4)nn3)CN2CC2CCCCC2)cc1	69.3*	1.1
CCCOC(=O)CCCCCN1C(=O)C(=Cc2ccc(OC)cc2)SC1=S	6.2	-8.9
CCN1CCN(CC(=O)N2N=C(c3ccc(C)c(C)c3)CC2c2cccn2C)CC1 (stereo not drawn)	98.7*	0.8
NNC(=O)c1ccc2[nH]c3c(c2c1)CCCC3	11.3	3.4
CCCC[C@H]1[C@@H]2C[C@H]([C@H]3CCCCN31)[C@H](OC(=O)Nc1ccc(C(F)(F)F)cc1)C2	-15.0	-7.7
O=C(c1ccc(S(=O)(=O)N2CCCCC2)cc1)N1CCCCC1	-7.4	-7.5
Cc1nn(-c2ccccc2)c2nc(N)c(C(N)=O)cc12	·	-5.0
COc1ccc2nc(NC(=O)Cn3c(-c4ccccc4F)nc4ccccc4c3=O)sc2c1	100.0*	-8.4
O=C(O)C1Nc2c(O)ccc(Br)c2C2C=CCC12 (stereo not drawn)	100.3*	-1.8
O=C1OC(c2ccc(Cl)cc2)=N/C1=C\c1ccco1	-4.0	-4.7
O=C(Nc1ccc(CN2CCN(c3ccccn3)CC2)cc1)Nc1ccc2c(c1)OCO2	0.1	-3.3
SMILES	mHTT-CaM PPI inh	Pf apPOL inh
Cc1ccc(-n2nc3c(c2NC(=O)c2cc4ccccc4oc2=O)CS(=O)(=O)C3)cc1	4.0	-1.5
Cc1cc(C)c(S(=O)(=O)N=C2C=CC(=O)c3ccccc32)cc1C	98.0*	4.7
O=C(NC1CCCC1)C1c2ccccc2C(=O)N1Cc1ccccc1Cl (stereo not drawn)	53.0*	0.7
Cc1cc(Cl)ccc1OCC(O)CNC(C)c1ccccc1 (stereo not drawn)	58.5*	-1.1
COc1ccc(Nc2ncc3c(n2)CCN(Cc2cccc(C)c2)C3)c(OC)c1	9.4	-8.3
COc1ccc(C=O)cc1OCc1ccccc1[N+](=O)[O-]	1.4	94.1*
OC(C#CCN1CCCC1)(c1ccccc1)c1cccnc1 (stereo not drawn)	1.0	10.5
O=C(NC(c1cccc([N+](=O)[O-])c1)c1cc(Cl)c2cccnc2c1O)c1cccnc1 (stereo not drawn)	79.0*	-6.5
CC(=O)NCCNC(=O)C1CCC(Cn2c(=O)[nH]c3ccsc3c2=O)CC1 (stereo not drawn)	1.0	0.7
CC(=O)Nc1cc(C(=O)N2CCN(C3CCCCC3)CC2)c2ccc(C)nc2c1	23.9	-49.1
Oc1c(C(Nc2ccccn2)c2ccc(F)cc2)ccc2cccnc12 (stereo not drawn)	98.0*	-8.2
COc1ccc(OC)c(NS(=O)(=O)c2ccc(-c3ccccc3)cc2)c1	39.7	-9.0
CCOc1ccccc1NC(=O)c1ccccc1Cl	-17.9	0.6
Cc1cccc(NC(=O)N2CCC3(C2)Nc2cccnc2NC3=NCc2ccccc2)c1 (stereo not drawn)	-0.7	-1.8
CCOc1ccc(CNS(=O)(=O)c2ccc3[nH]c(=O)sc3c2)cc1OC	0.0	0.1
Cc1cccc(S(=O)(=O)NC2CCN(c3ccccc3)C2=O)c1 (stereo not drawn)	-15.5	59.8*
O=C(c1ccc(F)cc1)N1CCC(CCNS(=O)(=O)c2cccc3nsnc23)CC1	42.5	-1.2
c1ccc(CCn2c(-c3ccccc3)csc2=Nc2ccccc2)cc1	1.2	·
CSc1nsc(SC)c1NC(=O)N1CCCCC1	-4.0	-1.2
COc1cc(/C=C2/C(=O)N(c3cccc(Br)c3)N=C2C)ccc1OC(C)C	18.0	-0.2
COc1ccc(CCNC(=O)CN2N=C(c3ccc(Cl)cc3)CCC2=O)cc1OC	15.0	-17.6
CC(C)(C)NCC(O)COC1CC2CCC1(C)C2(C)C (stereo not drawn)	-1.7	2.3
O=C(c1cc2c(s1)CCCC2)N1CC2CC1CC2NS(=O)(=O)c1cccs1 (stereo not drawn)	7.1	2.7
CCOCCCNC(=O)C1(C)CCC(=O)N1c1ccc(C)cc1C (stereo not drawn)	-4.6	-7.0
O=C(NCCCn1cccn1)C1CN(S(=O)(=O)c2ccccc2)CC12CCCCC2 (stereo not drawn)	3.6	-3.4
SMILES	mHTT-CaM PPI inh	Pf apPOL inh
COc1ccccc1NCC(O)Cn1ccc2ccccc21 (stereo not drawn)	46.4	-2.9
O=C(c1cccnc1)N1CCN(C(=O)c2nnn3c2COC(c2ccccc2)C3)CC1 (stereo not drawn)	-4.6	-1.9
Cc1sc2c(=O)n(C3CC3)cnc2c1C(=O)Nc1ccc(F)cc1	-5.4	1.0
Cc1c(C(=O)Nc2nnc(SCc3ccccc3Cl)s2)cccc1[N+](=O)[O-]	-1.9	-0.7
CC1=C(C(=O)Nc2ccccc2)C(c2ccccc2Cl)n2ncnc2N1 (stereo not drawn)	3.0	4.0
COc1ccc(NCc2ccc([N+](=O)[O-])s2)cc1OC	65.1*	4.3
O=C1CSC(c2ccc([N+](=O)[O-])cc2)N1CCN1CCCCC1 (stereo not drawn)	-4.0	-2.6
O=c1c2ccccc2nc2c3ccccc3c(NCc3cccnc3)nn12	80.0*	-11.1
CCS(=O)(=O)c1ccc(C#N)cn1	·	-2.7
CCOc1ccc(C2C(C#N)=C(N)Oc3c2oc(CO)cc3=O)cc1OC (stereo not drawn)	-2.1	3.9
COc1cc(OC)cc(-c2nc3n(n2)C(c2ccc(F)cc2)C2=C(CCCC2=O)N3)c1 (stereo not drawn)	56.8*	1.7
Cc1ccc(/C=c2\sc3nc(=O)c(Cc4ccccc4)nn3c2=O)o1	7.0	3.0
COc1ccccc1N1CCN(Cc2cc(=O)[nH]c(C(C)C)n2)CC1	6.8	1.1
O=c1c2cc(F)ccc2ncn1C1CCN(S(=O)(=O)Cc2ccccc2)CC1	-7.3	-2.6
CN(C)c1ccc2nc3ccc(=O)cc-3sc2c1	59.0*	·
CCc1ccc(C(Nc2ccccn2)c2ccc3cccnc3c2O)cc1 (stereo not drawn)	97.0*	-2.2
O=C(NCc1ccco1)c1cccc(Cl)c1	-0.2	-1.7
O=C(Cc1csc(NC(=O)c2ccco2)n1)Nc1ccc(F)c(C(F)(F)F)c1	58.7*	7.5
N#CC1=C(N)Oc2n[nH]c(-c3ccccc3)c2C1c1ccco1 (stereo not drawn)	4.0	-6.2
CC(=O)Nc1ccc(OCc2cn(CC(=O)c3ccc(O)cc3)nn2)cc1	52.4*	33.5
Cc1nc(N2CCOCC2)nc(N2CCCC2)c1[N+](=O)[O-]	-2.0	-10.4
O=C1C(=Cc2ccc(Br)cc2)Oc2c1ccc(O)c2CN1CCOCC1	56.4*	-24.4
OC(CN1CCN(c2ccc(Cl)cc2)CC1)c1ccc2c(c1)CCN2 (stereo not drawn)	0.3	-5.9
COc1ccc(Nc2cc(N3CCOCC3)c3noc4c3c2C(=O)c2ccccc2-4)cc1	43.0	0.8
